Screens: PubChem BioAssay, several laboratories
CHT inh: inhibitors of human choline transporter CHT; actives 0.86% (n = 310,000); Q9GZV3; CHT-expressing cells, membrane potential dye, choline response; active compounds read low; B-score at 10 µM;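 active = B-score over 3 SD under the library average, and starting fluorescence ratio not unusually high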;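 note: choline stimulus applied at its EC90 after an EC20 pre-addition; B-score computed on integrated fluorescence ratio after choline addition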
Platelet DG rel: modulates dense granule release in human platelets; human platelet-rich plasma, SFLLRN dense granule ATP release, luminescence; inhibition, %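 (compounds screened at 7.5 µM in platelet-rich plasma)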; AID 1663; actives 0.22% (n = 300,000);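 active = mean replicate score, as percent of positive control, at or above 50; inconclusive = mean below 50 but at least one replicate at or above 50; inactive = mean and every replicate below 50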
VLA-4 inh: inhibition in a human VLA-4 binding assay; P13612; VLA-4 expressing cells, ligand binding flow cytometry; actives 0.2% (n = 330,000); inhibition, % (about 7 µM as worked out from the volumes in the protocol); AID 2557; in the data active = inhibition above about 50%
CHT allo act: human CHT allosteric activation; CHT-expressing cells, membrane potential dye, choline EC20; active compounds read high; LV-AA mutant CHT in HEK293 cells; B-score at 10 µM; actives 0.49% (n = 310,000); AID 488977;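 active = initial fluorescence not abnormally high and integrated response B-score, plate-corrected, over 3 SD above library mean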
AI-2 QS modul: Vibrio harveyi AI-2 quorum sensing modulation | activity change, % at 7.5 µM | AID 2094 | actives 0.4% (n = 300,000) | Vibrio harveyi JMH597 AI-2 luminescence/OD600 ratio, 9 h; active compounds read low; strain lacks LuxN and CqsS sensors; 0 = neutral-control median; in the data active = activity change below about -75%, passing the limit was not always enough; inconclusive = no clear call, values can overlap the other calls;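 note: luminescence divided by OD600 gain over 9 h not by final OD600 alone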
HIF activator: HIF pathway transcriptional activation; U2OS HRE-luciferase reporter, luminescence; normalized: DMSO 0%, desferrioxamine 100%; activation, % at 7.5 µM (by protocol); actives 0.32% (n = 300,000); AID 1910;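 active = mean activation of at least 10% of the iron chelator positive control signal, with at least half of replicates also reaching 10%; inconclusive = mean and replicate majority disagree about reaching 10%; inactive = mean and most replicates under 10%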
JMH597 growth: retest: blocks Vibrio harveyi JMH597 growth; shares compounds with AI-2 QS modul; OD600 absorbance, 9 h; lacks LuxN and CqsS sensors; growth inhibition, % at 7.5 µM; actives 1% (n = 750); AID 2726;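 active = every replicate shows growth inhibition above 50%; inconclusive = at least half, but not all, replicates pass that cutoff; inactive = fewer than half of replicates pass it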
BB721 lum counter: retest counter-screen: luminescence loss in constitutive-on quorum sensing strain BB721; inhibition, % at 7.5 µM; actives 95% (n = 750); AID 2727; shares compounds with AI-2 QS modul; Vibrio harveyi BB721 luminescence, 9 h;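 active = inhibition above about 80% in every replicate, not just on average, limit read from the data; inconclusive = at least half of replicates past the limit, but not all; inactive = fewer than half of replicates past the limit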
BB721 growth rt: retest Vibrio harveyi BB721 growth inhibition; OD600 absorbance, 9 h; growth inhibition, % at 7.5 µM; shares compounds with AI-2 QS modul; actives 3% (n = 750);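 active = every replicate shows growth inhibition above 50%; inconclusive = at least half but not all replicates above 50% inhibition; inactive = under half of replicates above 50% inhibition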
AI-2 QS JMH597: Vibrio harveyi AI-2 signaling luminescence modulation – JMH597 strain, confirmation | Vibrio harveyi JMH597 AI-2 quorum sensing luminescence, 9 h; luxN and CqsS knockout, AI-2 only | AID 2736 | shares compounds with AI-2 QS modul | actives 97% (n = 750) | inhibition, % at 7.5 µM;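 active = every replicate shows more than 75% inhibition of signal versus neutral control wells; inconclusive = half to three quarters of replicates exceed 75% inhibition; inactive = fewer than half of replicates exceed 75% inhibition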
An asterisk follows results filed as active; i = inactive; ? = inconclusive; · = no result shown. An excerpt weighted towards active compounds, which were near 2.2% of everything screened.

SMILES | CHT inh | Platelet DG rel | VLA-4 inh | CHT allo act | AI-2 QS modul | HIF activator | JMH597 growth | BB721 lum counter | BB721 growth rt | AI-2 QS JMH597
COc1ccc(OC)c(CCNC(=O)CCc2nnc3ccc(N4CCOCC4)nn23)c1 | i | 4 | 4 | i | 17 | 0 | · | · | · | ·
CCC(=O)N(Cc1c(C)nn(-c2ccccc2)c1Cl)c1ccc(Cl)cc1 | i | -4 | 1 | i | 25 | 0 | · | · | · | ·
Cc1cc(C)n2nc(C(=O)N/N=C/c3ccccc3Cl)nc2n1 | i | 3 | 0 | i | 48 | 0 | · | · | · | ·
CN(C)S(=O)(=O)c1ccc(NC(=O)CSc2ncnc3ccccc23)cc1 | i | -2 | 6 | i | -86* | 0 | 4 | 92* | 6 | 94*
CC/C(=N/NC(=O)c1ccccc1O)c1c(C)[nH]n(-c2ccccc2)c1=O | i | 0 | 7 | i | -9 | 0 | · | · | · | ·
O=C(C1=COCCO1)N(Cc1nnc(-c2ccccc2Cl)o1)C1CC1 | · | · | 1 | · | · | · | · | · | · | ·
Cc1cc(C)cc(NC(=S)NCCN(C2CCCCC2)C2CCCC2)c1 | i | 0 | 9 | i | 23 | 0 | · | · | · | ·
CC(C)c1ccc(CNc2ccc([N+](=O)[O-])cn2)cc1 | i | -1 | -2 | i | -55 | 4 | · | · | · | ·
COc1ccc(CNC(=S)Nc2cccc(Cl)c2)cc1 | i | 6 | 3 | i | -84* | 2 | 0 | 95* | 7 | 95*
Clc1ccc(OCc2cc(-c3ccccc3)no2)cc1Cl | i | -4 | 18 | i | ? | 1 | -16 | 97* | -25 | 98*
CCC/C=C1/CCCOC(C(=O)NCc2ccc(C)o2)(C(F)(F)F)C1 (centres undefined) | · | · | -7 | · | · | · | · | · | · | ·
Cc1ccccc1N=C(NOCc1ccc(Cl)cc1Cl)c1nonc1N | i | 2 | -5 | i | 12 | 0 | · | · | · | ·
O=C(CN(c1ccccc1)S(=O)(=O)c1ccccc1[N+](=O)[O-])Nc1ccccc1C(=O)N1CCOCC1 | i | -4 | 2 | i | 29 | 0 | · | · | · | ·
O=C(COc1ccccc1F)Nc1ccc(S(=O)(=O)NCc2ccco2)cc1 | i | -1 | 15 | i | -92* | -23 | 29 | 99* | -12 | 99*
O=C(Nc1ccc2c(c1)OCO2)OCc1ccccc1 | i | 12 | -7 | i | -93* | 2 | -4 | 98* | 18 | 98*
CN(CC(=O)Nc1ccccc1Cl)C(=O)CSc1nnc(-c2ccco2)n1C | · | · | 0 | · | · | · | · | · | · | ·
c1ccc2oc(SCc3cn4ccccc4n3)nc2c1 | i | -3 | 14 | i | -78* | 2 | 3 | 92* | 3 | 95*
O=C(COc1ccc(Br)cc1)NCC1COc2ccccc2O1 (centres undefined) | · | · | 2 | · | · | · | · | · | · | ·
O=C(NCc1ccccc1Cl)C(=O)c1c[nH]c2ccccc12 | i | -2 | 6 | i | -83* | 0 | -15 | 94* | 16 | 95*
Cc1ccc(CC(=O)O/N=C(\N)c2ccccn2)cc1 | i | 1 | -7 | i | -84* | 3 | 25 | 87* | 22 | 91*
COc1cccc(C2Nc3ccc4ccccc4c3C3=C2C(=O)CCC3)c1O (centres undefined) | i | 0 | -7 | i | 9 | 0 | · | · | · | ·
Fc1ccc(-c2nnn(Cc3nc4ccccc4s3)n2)cc1 | i | 1 | -7 | i | -90* | 0 | 22 | 98* | 25 | 98*
Cc1cc(C)cc(NC(=O)COC(=O)c2n[nH]c3ccccc23)c1 | i | 2 | -4 | i | -89* | 2 | -8 | 96* | -23 | 96*
COc1ccc(CNC(=O)c2cc(-c3cc(C)ccc3O)n[nH]2)cc1 | i | 7 | 4 | i | -79* | 1 | -33 | ? | -13 | 84*
